The values below come from ChEMBL document CHEMBL3988442, “University of Dundee, Small-Polar-MMV Screening Library” (2021).

What all share (parameters): scale not given: direction of the effect not stated beside the values
In assay [1] the target is Protein translocase subunit SecA (Escherichia coli (strain K12)) (UniProt P10408). The experiment in a line: Assay to Identify E. coli SecA ATPase Inhibitors. In kind it is functional. The settings on record: 30 µM.
Assay [2] has as its target T1, Ubiquitin-activating enzyme e1, putative (Leishmania donovani (strain BPK282A1)) (UniProt E9BSI1).
T1 sequence (whole entry): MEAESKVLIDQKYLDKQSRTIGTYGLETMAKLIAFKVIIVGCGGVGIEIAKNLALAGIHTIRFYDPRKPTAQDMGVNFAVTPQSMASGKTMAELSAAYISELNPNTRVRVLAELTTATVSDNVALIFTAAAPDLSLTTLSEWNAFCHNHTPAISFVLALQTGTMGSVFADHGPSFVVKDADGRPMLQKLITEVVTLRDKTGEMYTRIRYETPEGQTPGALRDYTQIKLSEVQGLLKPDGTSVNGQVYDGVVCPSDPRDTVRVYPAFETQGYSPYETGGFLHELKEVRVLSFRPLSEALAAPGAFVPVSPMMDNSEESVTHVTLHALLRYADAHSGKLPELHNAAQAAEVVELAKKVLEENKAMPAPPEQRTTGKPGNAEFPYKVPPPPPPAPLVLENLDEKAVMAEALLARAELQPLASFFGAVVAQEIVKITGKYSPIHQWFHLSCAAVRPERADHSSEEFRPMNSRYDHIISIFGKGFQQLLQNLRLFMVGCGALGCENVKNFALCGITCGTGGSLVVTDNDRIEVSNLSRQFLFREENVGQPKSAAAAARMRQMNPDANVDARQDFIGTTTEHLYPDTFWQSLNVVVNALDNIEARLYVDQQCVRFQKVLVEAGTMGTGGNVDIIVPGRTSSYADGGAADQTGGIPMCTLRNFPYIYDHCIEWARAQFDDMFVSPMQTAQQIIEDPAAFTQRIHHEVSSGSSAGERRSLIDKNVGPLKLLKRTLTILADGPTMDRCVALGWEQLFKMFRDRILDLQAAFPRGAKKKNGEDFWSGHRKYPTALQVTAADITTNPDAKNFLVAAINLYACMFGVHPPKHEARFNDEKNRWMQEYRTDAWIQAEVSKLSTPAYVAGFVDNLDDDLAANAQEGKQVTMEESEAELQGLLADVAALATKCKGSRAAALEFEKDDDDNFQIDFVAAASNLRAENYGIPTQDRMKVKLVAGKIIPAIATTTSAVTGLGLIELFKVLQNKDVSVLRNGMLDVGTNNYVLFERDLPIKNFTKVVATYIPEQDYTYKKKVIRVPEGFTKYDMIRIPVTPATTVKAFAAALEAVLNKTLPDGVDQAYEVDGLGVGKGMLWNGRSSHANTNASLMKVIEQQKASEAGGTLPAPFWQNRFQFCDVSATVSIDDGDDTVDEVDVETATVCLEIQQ
The experiment in a line: Leishmania donovani Ubiquitin Activating Enzyme (LdE1). The class given is functional. The following applies: 30 µM.

Assay [3] deals with AMP-activated protein kinase, AMPK (Homo sapiens) (UniProt P54646+O43741+P54619+Q9UGJ0+Q9Y478+Q13131+Q9UGI9). The assay can be described thus: AMP-dependent Kinase enzyme assay. An in vitro enzyme assay that detects ADP turnover that is directly proportional to AMPK activity. This uses naive AMPK that is activated during the assay with MK-8722. In kind it is functional. The following applies: 30 µM.

Assay [4] deals with Sialic acid-binding Ig-like lectin 9 (Homo sapiens) (UniProt Q9Y336). The assay can be described thus: Hs-Siglec9 ALPHAscreen SOP 20170721. The following applies: 10 µM. On the technique in general: In Alpha technology, singlet oxygen from a donor bead excites a nearby acceptor bead.
Assay [5] concerns Trypanosoma cruzi. The assay can be described thus: Trypanosoma cruzi phosphomannomutase and mannose-1-phosphate guanylyltransferase assay. The following applies: 10 µM. The class given is functional.
Assay [6] concerns the target T2, Arginase-2, mitochondrial (Homo sapiens) (UniProt P78540).
T2 sequence (whole entry): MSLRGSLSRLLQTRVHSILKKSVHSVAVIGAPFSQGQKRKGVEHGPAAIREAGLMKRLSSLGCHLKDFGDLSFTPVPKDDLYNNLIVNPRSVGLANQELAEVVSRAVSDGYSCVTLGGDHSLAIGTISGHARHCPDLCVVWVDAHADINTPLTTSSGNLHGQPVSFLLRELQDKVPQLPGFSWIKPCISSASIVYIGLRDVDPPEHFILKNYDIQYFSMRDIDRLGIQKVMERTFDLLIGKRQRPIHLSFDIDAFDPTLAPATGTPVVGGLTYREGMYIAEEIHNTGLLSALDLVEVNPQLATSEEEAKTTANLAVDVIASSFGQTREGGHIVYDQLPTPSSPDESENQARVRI
The assay can be described thus: in vitro enzyme assay to detect the production of urea directly proportional to the activity of Arginase II. Further: in the data most compounds retested in dose-response had high values. The class given is functional. The following applies: 33.3 µM.

The target in assay [7] is T3, Proteasome subunit beta (Trypanosoma cruzi) (UniProt O96673).
T3 sequence (whole entry): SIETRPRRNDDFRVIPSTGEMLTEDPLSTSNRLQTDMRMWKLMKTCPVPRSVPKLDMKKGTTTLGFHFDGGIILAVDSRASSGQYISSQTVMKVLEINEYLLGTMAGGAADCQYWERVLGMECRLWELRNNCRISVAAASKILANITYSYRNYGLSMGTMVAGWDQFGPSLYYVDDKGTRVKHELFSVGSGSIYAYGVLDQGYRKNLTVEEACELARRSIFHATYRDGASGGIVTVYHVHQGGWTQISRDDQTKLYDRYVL
The assay can be described thus: Trypanosoma cruzi proteasome chymotrypsin-like activity (TcProtChymo) assay. Further: in the data most compounds retested in dose-response had high values. In kind it is functional. The following applies: 9.37 µM.

Assay [8] is filed under the species Homo sapiens. The assay can be described thus: To identify inhibition of the IFN signalling (Jak-Stat) pathway via expression of an eGFP reporter gene under the control of an IFN-stimulated response element (ISRE) containing MxA promoter. The following applies: 30 µM. In kind it is functional. For orientation: Reporter assays use an easily measured gene product as a stand-in for the process of interest.

In assay [9] the target is T4, Tyrosyl-tRNA synthetase, putative (Trypanosoma cruzi (strain CL Brener)) (UniProt Q4DSP6).
T4 sequence (whole entry): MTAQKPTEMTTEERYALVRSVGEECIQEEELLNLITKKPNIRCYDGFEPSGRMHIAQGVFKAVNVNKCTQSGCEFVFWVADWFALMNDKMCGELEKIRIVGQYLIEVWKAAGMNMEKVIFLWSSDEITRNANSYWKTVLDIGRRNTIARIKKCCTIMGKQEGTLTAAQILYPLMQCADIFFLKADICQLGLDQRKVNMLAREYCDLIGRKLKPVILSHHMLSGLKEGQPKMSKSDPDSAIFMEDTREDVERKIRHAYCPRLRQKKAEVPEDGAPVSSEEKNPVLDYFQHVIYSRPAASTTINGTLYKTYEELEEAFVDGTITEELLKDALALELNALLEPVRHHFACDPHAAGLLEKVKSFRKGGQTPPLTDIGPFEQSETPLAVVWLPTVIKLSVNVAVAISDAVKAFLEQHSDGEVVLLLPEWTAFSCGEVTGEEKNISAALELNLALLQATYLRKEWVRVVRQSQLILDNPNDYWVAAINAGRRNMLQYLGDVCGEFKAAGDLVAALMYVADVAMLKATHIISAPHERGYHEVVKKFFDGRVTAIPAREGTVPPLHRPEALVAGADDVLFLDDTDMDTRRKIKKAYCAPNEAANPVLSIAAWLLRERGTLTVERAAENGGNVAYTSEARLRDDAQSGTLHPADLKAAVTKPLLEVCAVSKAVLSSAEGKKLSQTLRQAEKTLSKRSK
The experiment in a line: Trypanosoma cruzi tyrosyl tRNA synthetase (TcYRS) _High Tyrosine SOP. Further: in the data most compounds retested in dose-response had high values. The settings on record: 30 µM. In kind it is functional.

Assay [10] addresses T4, Tyrosyl-tRNA synthetase, putative (Trypanosoma cruzi (strain CL Brener)). The experiment in a line: Trypanosoma cruzi tyrosyl tRNA synthetase (TcYRS) SOP. The settings on record: 30 µM. The class given is functional.
Assay [11] addresses Chromo domain-containing protein 1 (Saccharomyces cerevisiae (strain ATCC 204508 / S288c) (Baker's yeast)) (UniProt P32657). The assay can be described thus: ScCHD-1 Enzyme Inhibition Assay. Further: in the data most compounds retested in dose-response had high values. The class given is functional. The following applies: 30 µM.

For some of these results: Results with a measured potency or affinity are listed apart.

Chromo domain-containing protein 1 (Saccharomyces cerevisiae (strain ATCC 204508 / S288c) (Baker's yeast)), sequence (P32657 whole entry, the tested form may be a part): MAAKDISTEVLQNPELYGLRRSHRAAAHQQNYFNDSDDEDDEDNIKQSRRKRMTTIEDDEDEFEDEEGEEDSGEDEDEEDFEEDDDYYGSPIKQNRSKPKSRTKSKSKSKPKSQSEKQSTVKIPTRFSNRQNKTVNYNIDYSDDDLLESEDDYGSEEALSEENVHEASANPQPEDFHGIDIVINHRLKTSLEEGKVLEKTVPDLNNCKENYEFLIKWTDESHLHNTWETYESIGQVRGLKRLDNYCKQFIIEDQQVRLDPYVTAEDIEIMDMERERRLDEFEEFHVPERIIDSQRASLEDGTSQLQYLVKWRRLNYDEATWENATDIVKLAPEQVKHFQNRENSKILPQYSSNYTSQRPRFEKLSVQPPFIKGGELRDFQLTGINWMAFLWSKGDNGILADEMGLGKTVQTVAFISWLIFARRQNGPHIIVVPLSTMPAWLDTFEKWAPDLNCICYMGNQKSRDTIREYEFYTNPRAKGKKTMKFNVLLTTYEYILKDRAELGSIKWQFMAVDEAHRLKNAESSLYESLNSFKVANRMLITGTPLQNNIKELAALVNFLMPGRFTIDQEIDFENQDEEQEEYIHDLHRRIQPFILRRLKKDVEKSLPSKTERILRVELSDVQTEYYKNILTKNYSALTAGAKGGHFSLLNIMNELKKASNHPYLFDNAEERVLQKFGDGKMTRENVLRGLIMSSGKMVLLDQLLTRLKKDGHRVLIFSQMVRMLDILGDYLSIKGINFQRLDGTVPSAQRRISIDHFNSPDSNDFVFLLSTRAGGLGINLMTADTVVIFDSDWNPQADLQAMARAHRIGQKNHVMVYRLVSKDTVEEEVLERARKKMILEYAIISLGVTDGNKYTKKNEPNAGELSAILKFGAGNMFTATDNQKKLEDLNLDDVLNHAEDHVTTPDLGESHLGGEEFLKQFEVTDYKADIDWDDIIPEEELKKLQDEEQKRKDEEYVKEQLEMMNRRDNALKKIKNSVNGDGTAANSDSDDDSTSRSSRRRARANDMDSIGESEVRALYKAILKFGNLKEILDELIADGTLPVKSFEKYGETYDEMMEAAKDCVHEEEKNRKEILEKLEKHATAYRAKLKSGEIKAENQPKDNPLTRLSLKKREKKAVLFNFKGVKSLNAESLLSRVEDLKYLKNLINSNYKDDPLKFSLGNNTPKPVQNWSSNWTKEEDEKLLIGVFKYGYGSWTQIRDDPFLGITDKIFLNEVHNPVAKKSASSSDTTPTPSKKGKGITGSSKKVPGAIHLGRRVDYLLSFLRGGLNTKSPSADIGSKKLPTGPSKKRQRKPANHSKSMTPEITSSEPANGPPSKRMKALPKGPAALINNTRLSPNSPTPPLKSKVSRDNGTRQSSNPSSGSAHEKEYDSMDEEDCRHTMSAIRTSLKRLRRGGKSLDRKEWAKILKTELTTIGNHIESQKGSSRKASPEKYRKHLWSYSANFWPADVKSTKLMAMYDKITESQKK
Sialic acid-binding Ig-like lectin 9 (Homo sapiens), sequence (Q9Y336 whole entry): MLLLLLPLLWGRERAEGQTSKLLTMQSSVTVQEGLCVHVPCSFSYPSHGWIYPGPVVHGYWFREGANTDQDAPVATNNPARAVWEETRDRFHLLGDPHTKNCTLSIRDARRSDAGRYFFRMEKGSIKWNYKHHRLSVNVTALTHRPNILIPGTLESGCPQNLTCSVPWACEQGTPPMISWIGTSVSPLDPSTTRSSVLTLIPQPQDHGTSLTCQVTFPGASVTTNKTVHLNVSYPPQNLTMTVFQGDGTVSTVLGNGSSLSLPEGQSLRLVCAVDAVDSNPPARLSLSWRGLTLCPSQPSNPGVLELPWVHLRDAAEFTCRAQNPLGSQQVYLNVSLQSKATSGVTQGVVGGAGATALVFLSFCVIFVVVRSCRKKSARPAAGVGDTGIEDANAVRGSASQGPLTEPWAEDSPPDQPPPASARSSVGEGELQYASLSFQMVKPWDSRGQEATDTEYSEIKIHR
Protein translocase subunit SecA (Escherichia coli (strain K12)), sequence (P10408 whole entry): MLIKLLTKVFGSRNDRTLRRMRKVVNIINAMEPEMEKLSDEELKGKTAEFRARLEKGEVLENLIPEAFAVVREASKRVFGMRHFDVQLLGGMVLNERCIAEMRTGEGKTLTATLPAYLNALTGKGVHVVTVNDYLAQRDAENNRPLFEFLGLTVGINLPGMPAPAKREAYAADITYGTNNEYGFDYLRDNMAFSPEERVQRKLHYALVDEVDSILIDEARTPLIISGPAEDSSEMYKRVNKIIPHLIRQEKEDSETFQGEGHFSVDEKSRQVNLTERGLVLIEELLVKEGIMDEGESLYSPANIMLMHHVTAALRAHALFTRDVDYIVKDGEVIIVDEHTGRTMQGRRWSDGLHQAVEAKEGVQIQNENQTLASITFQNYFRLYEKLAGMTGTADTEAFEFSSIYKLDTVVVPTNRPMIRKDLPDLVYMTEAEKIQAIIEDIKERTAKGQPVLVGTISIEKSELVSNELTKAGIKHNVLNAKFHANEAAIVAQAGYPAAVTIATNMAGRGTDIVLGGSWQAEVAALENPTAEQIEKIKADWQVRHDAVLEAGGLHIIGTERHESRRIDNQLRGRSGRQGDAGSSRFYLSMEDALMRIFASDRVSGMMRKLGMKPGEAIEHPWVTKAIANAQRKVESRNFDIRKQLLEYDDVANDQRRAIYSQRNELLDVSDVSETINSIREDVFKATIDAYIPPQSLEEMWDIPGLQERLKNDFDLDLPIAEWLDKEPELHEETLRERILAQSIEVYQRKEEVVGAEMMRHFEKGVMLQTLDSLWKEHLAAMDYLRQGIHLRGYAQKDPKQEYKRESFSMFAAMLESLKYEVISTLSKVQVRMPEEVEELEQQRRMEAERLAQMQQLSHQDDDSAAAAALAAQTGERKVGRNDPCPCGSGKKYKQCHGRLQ

For `CCn1nccc1CNC(=O)C1CCCC1`, the Percent Effect was 0.221% in assay [1]; 10.4% in [2]; 2.62% in assay [3]; 4.33% in assay [4]; -7.38% in assay [5]; 1.38% in [6]. Also, the Percent Effect is 9.65% in [7]; -1.06% in assay [8]; 5.38% in assay [9]; 16.1% in [10]; -0.569% in assay [11].
On to `O=C(c1ccc[nH]1)N1CCC(c2nccn2Cc2ccncc2)CC1`, for which the Percent Effect in assay [1] was -3.39%; in assay [2], 13.7%; in assay [3], -1.71%; in [4], 5.74%; in assay [5], 7.05%; in assay [6], 14.1%. The Percent Effect was 8.7% in [7]; 11.4% in assay [8]; 5.38% in [9]; 10% in [10]; -6.61% in assay [11].
`CC(C)C(=O)N1CCCC(c2cc(C(F)F)n3ncnc3n2)C1` (stereo unspecified): the Percent Effect in assay [1] was -6.98%; in [2], 4.05%; in assay [3] it was 6.16%; in [4] it was -5.54%; in assay [5], -4.94%; in assay [6], -6.73%. The Percent Effect was 4.21% in assay [7]; 18% in [8]; -3.23% in [9]; 1.3% in [10]; -0.33% in assay [11].
As to `c1cnn(CC2CN(Cc3ccc(-n4ccnc4)cc3)CCO2)c1` (stereo unspecified), the Percent Effect in assay [1] is -2.02%; in [2], 17.7%; in assay [3] it was -6.89%; in assay [4], 4.49%; in [5], 3.68%; in [6] it was 0.76%. The Percent Effect is 6.14% in [7]; 0.886% in [8]; 9.36% in [9]; 24.1% in [10]; -2.59% in assay [11].
Turning to `CN(Cc1cccs1)C(=O)CN1CCCC1Cn1cncn1` (stereo unspecified), the Percent Effect in assay [1] is -1.48%; in [2] it was 10.4%; in [3], -63.7%; in assay [4] it was 2.24%; in [5], -1.08%; in assay [6], -5.52%. The Percent Effect in [7] was 20.3%; in assay [8], -3.55%; in assay [9], 7.53%; in assay [10], 13.6%; in [11], -2.25%.
`Cc1cc(NC(=O)NCC(O)c2ccc(Cl)cc2Cl)n(C)n1` (stereo unspecified): the Percent Effect is -2.82% in assay [1]; -2.63% in [2]; 1.15% in assay [3]; 8.57% in assay [4]; 0.376% in assay [5]; -0.383% in [6]. Besides, the Percent Effect is -2.17% in assay [7]; -20.8% in [8]; -0.49% in assay [9]; -75.6% in assay [10]; -5.69% in assay [11].
For `CCn1c(NCc2ccco2)nc2c(C)nn(C)c2c1=O`, the Percent Effect in [1] is -2.68%; in [2] it was 20%; in assay [3] it was 4.54%; in [4], -6.91%; in [5], 3.93%; in [6], 92.8%. Moreover, the Percent Effect in [7] is 22.6%; in assay [8], 7.87%; in assay [9], 9.52%; in assay [10] it was 17.9%; in assay [11], -14%.
With `CCc1nc(C2CCCN2C(=O)CCc2cccs2)no1` (stereo unspecified), the Percent Effect in [1] was -3.51%; in assay [2], -2.7%; in [3], -4.68%; in assay [4] it was 4.58%; in assay [5], -3.81%; in [6] it was 1.29%. Besides, the Percent Effect was -4.49% in assay [7]; 3.17% in [8]; -0.99% in assay [9]; -8.54% in assay [10]; -2.06% in [11].
For the molecule `c1cc(CNCC2OCCc3cn(CC4CCOCC4)nc32)ccn1` (stereo unspecified), the Percent Effect is -0.867% in assay [1]; -37.8% in assay [2]; 1.52% in assay [3]; -8.34% in assay [4]; 1.86% in assay [5]; 4.78% in assay [6]. Further, the Percent Effect in assay [7] was 29%; in [8], 18.1%; in assay [9], 6.49%; in [10], 17.9%; in assay [11], 1.56%.
For the molecule `CCc1ccc(C(=O)N2CCCC(c3noc(CC)n3)C2)o1` (stereo unspecified), the Percent Effect was -0.983% in assay [1]; 2.6% in assay [2]; 7.44% in [3]; 4.61% in [4]; 3.04% in assay [5]; 0.21% in assay [6]. The Percent Effect in [7] is 4.12%; in assay [8], 3.88%; in assay [9], 0.952%; in [10] it was 7.06%; in [11] it was -10.5%.
For the molecule `CN(C)CC1CN(Cc2csc(C3CCCC3)n2)CCO1` (stereo unspecified), the Percent Effect was -2.18% in assay [1]; 5.26% in assay [2]; -6.29% in assay [3]; 9.69% in assay [4]; 6.63% in assay [5]; 0.36% in assay [6]. In addition, the Percent Effect was 7.02% in assay [7]; -33% in [8]; 8.37% in assay [9]; 16.1% in assay [10]; 4.62% in assay [11].
